Screens: PubChem BioAssay, National Center for Advancing Translational Sciences (NCATS)
A selection: hits, their analogues and other compounds. The true share with any hit is near 6.6%.
KB-3-1 tox: kills parental KB-3-1 adenocarcinoma cells; KB-3-1 viability, CellTiter-Glo ATP luminescence, 72 h; Potency, µM (highest dose often 46.1 µM), usual class: cytotoxic; hit rate 1.4% among 400,000; AID 1347075; further: nearly all actives have a fitted effect of over 60% in size
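Screening of KB-3-1 cells (DMEM, 10% FBS, phenol-red free) ran from lowest to highest compound concentration; after 72 h at 37 °C viability was read luminescently and curves fitted.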
SW480 rereplic: DNA re-replication induction in SW480 cells | SW480 DNA re-replication, Hoechst DNA content imaging, 48 h | AID 624297 | Potency, µM (doses to about 46.1 µM), most hits filed as activators | hit rate 1.8% among 340,000; further: nearly all actives have a fitted effect of over 55% in size
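Compounds, transferred as 23 nL by pin tool, were incubated with cells for 48 hr; DNA content per nucleus was then quantified by Hoechst staining and fluorescence plate imaging.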
KB-V1 cytotox: KB-V1 MDR subline cytotoxicity; AID 1347076; hit rate 3.4% among 400,000; Potency, µM (series often up to 46.1 µM), actives largely listed as cytotoxic; KB-V1 MDR cells viability, CellTiter-Glo, 72 h; further: nearly all actives have a fitted effect of over 60% in size
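Potencies derive from concentration-effect curves fitted to normalized luminescence (CellTiter-Glo) of KB-V1 cells treated for 72 h at 37 degrees C in phenol-red-free DMEM containing 10% FBS.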
PTAP TSG101 blk: blocks PTAP/TSG101 interaction to inhibit HIV-1 budding; Fluorescence polarization, FITC-PTAP peptide / Tsg101 binding; Potency, µM (titrated, usually from 115 µM), hits mostly inhibitors; 340,000 tested, under 10 active; active means well fitted inhibition curve with a large enough effect in the main read-out, with a control signal flat, not every such curve was filed as active; inconclusive means small, poorly fitted or top-dose-only effect, or effect the other way, or a change in a side signal; inactive means no such curve, though single readings can be large or run the other way
Target sequence (Q99816 whole entry, looked up): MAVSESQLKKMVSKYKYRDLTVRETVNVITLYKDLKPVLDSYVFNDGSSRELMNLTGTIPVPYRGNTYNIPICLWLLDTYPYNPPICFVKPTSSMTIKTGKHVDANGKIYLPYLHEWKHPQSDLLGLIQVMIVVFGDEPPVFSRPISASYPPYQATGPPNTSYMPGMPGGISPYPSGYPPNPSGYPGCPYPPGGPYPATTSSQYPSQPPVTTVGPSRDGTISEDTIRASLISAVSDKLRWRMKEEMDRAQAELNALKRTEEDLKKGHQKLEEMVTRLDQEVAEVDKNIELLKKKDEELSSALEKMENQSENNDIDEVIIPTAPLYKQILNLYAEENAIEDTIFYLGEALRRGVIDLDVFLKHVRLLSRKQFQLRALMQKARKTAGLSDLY
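Tsg101 binding domain (10 uM final) was mixed with compound and a FITC-labeled PTAP peptide (50 nM final) in HEPES pH 7.5 buffer with NaCl, Tween 20, EDTA and TCEP; fluorescence polarization was read after 20 min at r.t.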
MCF10A rereplic: DNA re-replication induction in MCF 10a cells. MCF 10A DNA re-replication, Hoechst nuclear intensity, 48 h. Potency, µM (highest dose often 46.1 µM), most hits filed as activators. hit rate 2.9% among 350,000. AID 624296; further: nearly all actives have a fitted effect of over 50% in size
RGS4 inh: blocks human RGS4-accelerated GTP hydrolysis. hit rate 0.039% among 390,000. AID 504845. Potency, µM (titrated, usually from 114 µM), actives largely listed as inhibitors. P49798. Transcreener GDP fluorescence polarization, RGS4-accelerated GTP hydrolysis; further: nearly all actives have a fitted effect of over 75% in size
Target sequence (P49798 whole entry, looked up): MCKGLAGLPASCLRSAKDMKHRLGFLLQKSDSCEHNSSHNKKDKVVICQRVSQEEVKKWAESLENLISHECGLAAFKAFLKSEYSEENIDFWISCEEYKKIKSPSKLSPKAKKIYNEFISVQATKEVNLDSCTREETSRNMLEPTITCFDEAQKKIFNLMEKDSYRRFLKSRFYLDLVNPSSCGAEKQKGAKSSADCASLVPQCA
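MLSMR compounds (23 nl, pin-transferred) preincubated 10 min at room temperature with a 500nM (2x) first reagent, then RGS4 at 900nM (2x) plus Transcreener GDP mix added; fluorescence polarization (620/688 nm) read before and after 90 min at 30 °C.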
A number is an active result; – = inactive; ? = inconclusive; · = no result shown. Unless noted, the call rests on the fitted dose curve; in most records, active means well fitted curve in the direction sought with a large enough effect; inconclusive means small, poorly fitted or top-dose-only effect, or another doubt; inactive means no such curve, though single readings can be large; an effect the other way counts as inactive or inconclusive.

SMILES | KB-3-1 tox | SW480 rereplic | KB-V1 cytotox | PTAP TSG101 blk | MCF10A rereplic | RGS4 inh
Cc1noc(Cn2c(=O)c3ccccc3n(CC(=O)Nc3ccc(C(C)C)cc3)c2=O)n1 | – | · | – | · | · | –
N#C/C(=C\c1cn(CCOc2ccccc2)c2ccccc12)C(=O)NCc1cccs1 | – | 16µM | ? | – | ? | –
O=C(NNC(=O)C12CC3CC(CC(O)(C3)C1)C2)c1ccccc1O | ? | 16µM | – | – | – | –
COc1ccc(OC)c(S(=O)(=O)N2CCC3(CC2)OCCN3S(=O)(=O)c2ccccc2)c1 | – | ? | – | – | – | –
O=C(Nc1sc2c(c1C(=O)NCc1cccnc1)CCCC2)c1ccco1 | – | – | 23µM | – | ? | –
Cc1ccc(-c2nc3ccccc3o2)cc1NC(=S)NC(=O)/C=C/c1ccco1 | 13µM | 8.2µM | ? | – | 7.3µM | –
COc1cccc(OCCc2c(C)n[nH]c2C)c1 | ? | – | 20.6µM | – | – | –
CC1CCN(c2c(NCc3ccc(C(=O)N4CCc5ccccc54)cc3)c(=O)c2=O)CC1 | 1.6µM | 6.5µM | – | – | 3.7µM | –
COc1ccc(S(=O)(=O)Nc2cccc3c2O[C@H](CN(C)S(=O)(=O)c2ccc(F)cc2)[C@H](C)CN([C@H](C)CO)C3=O)cc1 | – | – | – | – | – | –
COc1cc(C#CC#CCN2CCCCC2)ccc1O | – | ? | 10µM | – | ? | –
CC1=C(c2ccc(C)c(C)c2)S(=O)(=O)N=C1N1CCC(C(=O)NCCc2ccc(Cl)cc2)CC1 | · | · | · | · | · | –
c1cc2c(cc1C1=NNC(=NC3CC3)SC1)OCCO2 | ? | 4.11µM | 8.2µM | – | ? | –
CCCCCn1c(=O)c2c(nc3n2CCN3c2ccc(Br)cc2)n(C)c1=O | · | · | · | · | · | –
COc1ccc(CCNC(=O)/C(C#N)=C/c2cccc(OCc3ccccc3)c2)cc1OC | ? | ? | ? | – | ? | –
CCc1ccc(Oc2ncnc(N)c2[N+](=O)[O-])cc1 | – | – | – | – | – | –
C=C1[C@@H](O)[C@@H]2O[C@]3(CC[C@H](/C=C/[C@@H](C)[C@@H]4CC(C)=CC5(O[C@H](C[C@@](C)(O)C(=O)OC)CC[C@H]5O)O4)O3)CC[C@H]2O[C@@H]1[C@@H](O)C[C@H](C)[C@H]1OC2(CCCCO2)CC[C@H]1C (some centres undefined) | ? | ? | 18.4µM | – | ? | –
COc1ccc(NS(=O)(=O)c2cc(NC(=O)/C=C/c3ccccc3OC)ccc2N2CCCCC2)cc1 | – | – | 5.2µM | – | – | –
O=C(NCCN1C(=O)S/C(=C\c2cccc(Cl)c2Cl)C1=O)C1=COCCO1 | 21µM | ? | 15µM | – | 2.6µM | –
Cc1ccn(-c2ccc(NC(=O)c3cccs3)cc2)n1 | 21µM | – | 12µM | – | ? | –
CN(C)CCCN(C(=O)CCS(=O)(=O)c1ccccc1)c1nc2cc3c(cc2s1)OCO3 | ? | ? | ? | – | 5.2µM | –
O=C(COc1ccc(F)cc1)OCc1cc(=O)n2nc(C3CCCCC3)sc2n1 | – | · | – | · | · | –
Cc1ccc(N(CC(=O)NCC2CCCO2)S(=O)(=O)c2ccc(Cl)cc2)cc1C (centres undefined) | – | – | – | – | – | –
O=C(CC(O)(CC(=O)OCc1ccccc1)C(=O)OCc1ccccc1)OCc1ccccc1 | – | – | – | – | 18.4µM | –
Cc1cc(N2CCCCC2)nc(NCc2ccccc2)n1 | 16µM | ? | ? | – | ? | –
COc1cccc(CNC(=O)COC(=O)c2c(NC(C)=O)sc(C)c2C)c1 | – | 16µM | ? | – | – | –
SMILES | KB-3-1 tox | SW480 rereplic | KB-V1 cytotox | PTAP TSG101 blk | MCF10A rereplic | RGS4 inh
O=c1c2ccccc2ncn1CCCOc1ccccc1[N+](=O)[O-] | – | – | – | – | – | –
CC1=NN(C(=O)COc2ccccc2C)C(O)(c2ccc(Cl)cc2)C1 (centres undefined) | – | – | 13µM | – | – | –
Cc1c(C(=O)N(Cc2cccs2)C2CCS(=O)(=O)C2)oc2ccccc12 (centres undefined) | – | – | 6.51µM | – | – | –
Cc1ccc(CN2CCCC2(C)C(=O)NC(C)C)cc1 (centres undefined) | – | · | – | · | · | ·
Cc1cc(N2C(=O)C(O)=C(C(=O)c3cc4ccccc4o3)C2c2ccc(OC(C)C)cc2)no1 (centres undefined) | ? | – | – | – | ? | –
Cc1ccc(C)c(-n2c3nc(=O)n(C)c(=O)c-3cc3ccccc32)c1 | – | – | – | – | 14.6µM | –
Cc1ccc2nc(NCCC(=O)O)nc(-c3ccccc3)c2c1 | ? | – | – | – | – | –
CCOc1ccc(C(=O)CC(C(=O)O)N2CCN(Cc3ccccc3)CC2)cc1 (centres undefined) | – | – | – | – | 16µM | –
O=C(c1ccc(C(F)(F)F)n(Cc2ccc(Cl)cc2)c1=O)N1CCOCC1 | – | – | – | – | – | –
Cc1ccc(NNC(=S)Nc2ccc(C(C)C)cc2)c(C)c1 | – | – | – | – | 7.31µM | –
O=C1NC(CCc2ccccc2)C(=O)N1Cc1ccccc1Cl (centres undefined) | – | – | 16µM | – | – | –
CCOc1ccc(CNC(=O)c2cc3c(=O)n(Cc4cccs4)ccc3nc2C)cc1 | · | · | · | · | · | –
COCc1cc(C)nc2sc(C(=O)Nc3ccccc3O)c(N)c12 | · | · | · | · | · | –
N#CN=c1snc(-c2ccccc2Cl)n1-c1ccccc1Cl | – | · | – | · | · | –
CC(C)OCCCn1c(=O)c2ccccc2n2c(-c3ccc(F)cc3)nnc12 | – | · | – | · | · | –
O=c1[nH]c(NCc2ccco2)nnc1Cc1ccccc1Cl | 5.8µM | 7.3µM | ? | – | ? | –
CCc1oc2ccccc2c1C(=O)c1cc(Br)c(O)c(Br)c1 | – | – | – | – | 7.31µM | –
CCNc1cc(N2CCN(S(=O)(=O)c3ccc4c(c3)CCCC4)CC2)ccc1[N+](=O)[O-] | – | – | 1.5µM | – | – | –
CS(=O)(=O)c1ccc(C(=O)OCC(=O)NCC2CCCO2)cc1[N+](=O)[O-] (centres undefined) | – | · | – | · | · | –
Cn1c(/C=C/c2ccc([N+](=O)[O-])o2)nc2ccccc2c1=O | 1.84µM | 1.84µM | ? | – | 5.17µM | –
COc1ccc(NS(=O)(=O)c2cc(NC(=O)c3ccc(=O)[nH]c3)ccc2C)cc1 | – | – | ? | – | – | –
CCOc1ccc(/C=C/c2ccc3ccccc3n2)cc1OCC | ? | · | – | · | · | ·
CC(C)[C@H](/C=C/C[Si](C)(C)C)[C@H](C)C(O)/C=C/CCCOC(=O)C(C)(C)C (some centres undefined) | · | · | · | · | · | –
COc1cc(SC)ccc1C(=O)N1CCn2c3c(c4cc(C)ccc42)CCCC31 (centres undefined) | – | · | – | · | · | –
Cc1cc(=O)c2c(O)c3c(O)cc(O)c4c5c(O)cc(O)c6c(O)c7c(=O)cc(C)c8c1c2c(c34)c(c65)c78 | · | · | · | · | · | –
